# Measured values taken from PubChem BioAssay AID2401 (Southern Research Specialized Biocontainment Screening …, 2010).
# Hit rate of the full screen: of about 2,200 compounds, about 530 (24%) were called active. Only a sample is shown. Potency and affinity values are given separately. A number with no mark means an inactive call.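 How the source made its calls: active means inhibition above a set limit at one or more concentrations of the dose series; inactive means inhibition under that limit at every dose.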
# Assay: nmpC-GFP reporter counter-screen in S. Typhimurium, dose response, counter-screen for PhoP regulon inhibitor project, Salmonella Typhimurium, GFP fluorescence (AID 2401);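 further: S. typhimurium with Mg-insensitive nmpC-GFP reporter grown at 10 µM Mg2+; drop in reporter fluorescence reflects general culture growth inhibition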
# Details: 4 h; series mostly up to 150 µM; inhibition: at the top concentration
row,Structure (SMILES),inhibition [%]
1,Nc1ccc2nc(SCC(=O)Nc3ccc(N4CCOCC4)c(Cl)c3)sc2c1,13.4
2,COc1cccc(NS(=O)(=O)c2c(C)cc(C)cc2C)c1,-7.85
3,COc1ccc(-c2ccc(C#N)c(SCC(=O)NCCc3ccccc3)n2)cc1OC,0.91
4,Cc1ccc(Nc2nc(Cl)nc(N(C)C#N)n2)cc1,2.65
5,c1csc(C2Nc3cccc4cccc(c34)N2)c1,0.19
6,Clc1ccc(OCCn2ccnc2)c2ccccc12,-0.92
7,CCOCC(=O)Nc1ccc(F)c(F)c1,4.86
8,Cc1ncoc1C(=O)Nc1cccc(Cl)c1,15.7
9,COCCNC(=S)N(Cc1cccnc1)Cc1ccc(OC)c(OC)c1,-20.2
10,O=C1NC(=O)C(=C2CCCCCC2)S1,36.9
11,Nc1cc(N2CCCCC2)c(Cl)cc1[N+](=O)[O-],-15.6
12,Cc1ccc(N2C(=O)CC(Nc3ccccc3)C2=O)cc1 (stereo not drawn),11.4
13,COc1ccc(-c2nnc(SCCC(=O)O)n2-c2ccccc2)cc1,-26.7
14,Nc1nc(-c2ccc3c(c2)OCCO3)cs1,-21
15,Cc1ccc(C)c(NC(=S)NCCSc2ccc(Cl)cc2)c1,-14.8
16,CCc1cc2c(NCCC(=O)O)nc(C)nc2s1,-11.1
17,CC(=O)Nc1ccc(-c2nnc(SCc3c(C)cc(C)cc3C)n2C)cc1,-11.1
18,c1ccc(CSc2snnc2-c2ccccc2)cc1,-31.4
19,CCn1c(SCC(=O)Nc2ccc3c(c2)oc2ccccc23)nnc1-c1ccc(N)cc1,2.44
20,NNC(=O)CNC(c1ccccc1)c1cc(Br)ccc1NC(=O)c1ccc(Br)cc1 (stereo not drawn),13.7
21,Cc1cccc(N2CCN(CC(=O)Nc3nccs3)CC2)c1C,-13.5
22,FC(F)(F)c1cccc(NC(=S)NCCN2CCOCC2)c1,-6.17
23,Cc1cc(C)cc(-n2c(C)cc(C=C(C#N)C#N)c2C)c1,-13.9
24,CCOC(=O)C1=C(C)Nc2nc3ccccc3n2C1c1cccs1 (stereo not drawn),-23.9
25,Cc1ccc(C(=O)Oc2cccc(NC(=O)c3cccs3)c2)cc1S(=O)(=O)N1CCOCC1,1.74

row,Structure (SMILES),inhibition [%]
1,COc1c(Cl)cnn(-c2ccc(C)cc2)c1=O,-8.06
2,CCc1c(C)c2cc(Cl)c(O)c(CN3CCCCC3)c2oc1=O,-17.8
3,CCc1ccc(NC(=O)c2noc3c2CCc2ccccc2-3)cc1,-4.07
4,C=CCOc1ccc(/C=N/NC(=O)CN(c2cc(Cl)ccc2OC)S(=O)(=O)c2ccc(C)c([N+](=O)[O-])c2)cc1,4.39
5,O=C(NCCc1cn2ccccc2n1)c1ccccc1F,0.92
6,Cc1nc(SCC(=O)NC(C)c2ccccc2)c2oc3ccccc3c2n1 (stereo not drawn),-19.4
7,COc1ccc(C(=O)N2CCc3cc(OC)c(OC)cc3C2)cc1OC,-1.95
8,Cc1ccc(S(=O)(=O)NNC(=O)c2ccc(O)cc2)cc1,-8.07
9,CCOC(=O)c1sc(NC(=O)Nc2ccc(Cl)cc2)cc1C,-2.19
10,COc1ccccc1NC(=S)NC(=O)C(C)(C)C,-16.6
11,CCc1ccc2[nH]c(=O)c(CN(Cc3ccccc3)C(=O)Nc3ccccc3OC)cc2c1,-16.5
12,COc1ccccc1N1CCN(C(=O)c2cccc3c(=O)c(C)c(-c4ccccc4)oc23)CC1,-10.7
13,CCN1C(=O)N/C(=C/c2ccc(Sc3ccc(C)cc3)o2)C1=O,16.1
14,CC(=O)c1cccc(NC(=O)Nc2cc3sccc3n2C)c1,15.5
15,COc1cc(C2SCC(=O)N2c2nnc(C34CC5CC(CC(C5)C3)C4)s2)cc(OC)c1OC (stereo not drawn),-11.2
16,Brc1ccc(OCCn2ccnc2)cc1,22.6
17,CCCCNC(=O)OC1CCS(=O)(=O)C1 (stereo not drawn),-14.7
18,O=c1c(Cl)c(Cl)cnn1Cc1ccccc1Cl,-23.5
19,Cc1ccc(S(=O)(=O)N(CC(=O)N=Nc2c(O)[nH]c3ccccc23)c2ccc(C)c(C)c2)cc1,1.85
20,Cc1ccccc1C(=O)N(C)Cc1ccccc1,-13.5
21,CCc1nc2cc(Cl)c(Cl)cc2[nH]1,25.5
22,CCn1cc(C(=O)O)c(=O)c2cc(Br)ccc21,26.6
23,O=C(Cn1nc(Cc2cccnc2)c2ccccc2c1=O)NCc1ccc2c(c1)OCO2,-18.9
24,Cc1ccc(S(=O)(=O)c2cn(Cc3ccc(F)cc3)c3cc4c(cc3c2=O)OCO4)cc1,11.5
25,O=C(O)c1cc(NCc2ccc3c(c2)OCO3)ccc1N1CCOCC1,-11.9

row,Structure (SMILES),inhibition [%]
1,COc1ccc(OC)c(-c2cc(C(=O)Nc3c(C)nn(Cc4ccccc4)c3C)no2)c1,9.76
2,CCS(=O)(=O)Nc1cc(C(=O)OC)ccc1C(=O)OC,-28.1
3,Cn1nnnc1SCC(=O)NC1CCCCC1,-26.8
4,COC(=O)c1ccc(NC(=S)Nc2ccc3ccccc3c2)cc1,0.98
5,Cc1nn2c(=O)cc(CSc3nc4ccccc4[nH]3)nc2s1,-16.9
6,CCn1ncc(/C=C/C(=O)NCc2cn(C)nc2C)c1C,-28
7,COc1ccc(S(=O)(=O)N2CCN(Cc3ccccc3)CC2)cc1,-13.4
8,CCN(CC)S(=O)(=O)c1ccc2[nH]cc(C(=O)NCCc3ccccc3)c(=O)c2c1,-2.33
9,CN(c1ccccc1)S(=O)(=O)c1ccc(C(=O)Nc2nnc(-c3ccc(F)cc3)o2)cc1,3.22
10,Cc1ccc(C)c(NC(=O)C(Sc2nnc(-c3cccs3)o2)c2ccccc2)c1 (stereo not drawn),13.8
11,Oc1ccc(Br)cc1-c1nc2cnccn2c1NC1CCCCC1,-17.6
12,O=C(Nc1ccccn1)NC1CCCCC1,-23.9
13,COc1ccc(N2C(=O)C3CCCN3C2c2cccc(C)c2)cc1Cl (stereo not drawn),-11.8
14,O=C(/C=C/c1ccco1)N/C(=C\c1ccccc1)C(=O)NCCc1nc2ccccc2[nH]1,7.59
15,CC(C(=O)NC1CCCc2ccccc21)N1CCN(Cc2ccc3c(c2)OCO3)CC1 (stereo not drawn),16.4
16,Cc1ccccc1Nc1nnc(SCC(=O)NC2CCCc3ccccc32)s1 (stereo not drawn),7.38
17,Cc1ccc(CNc2oc(-c3cccs3)nc2C#N)cc1,-1.55
18,CN(CC(=O)N1CCN(c2ccccn2)CC1)S(=O)(=O)c1ccc2ccccc2c1,-0.24
19,COc1ccc(C2C(C#N)=C(N)OC3=C2C(=O)CCC3)cc1Cn1cc([N+](=O)[O-])cn1 (stereo not drawn),12.2
20,COc1ccc(Nc2nnc(SCc3cn4c(C)cccc4n3)s2)cc1,15.9
21,Cc1cc(N/N=C/c2cccc(Cl)c2)nc(NCc2ccccc2)n1,-33
22,Clc1ccc(Nc2ccc(NCc3ccccc3)nn2)cc1,33.6
23,Cc1ccc(NC(=O)CSc2nnc(C3CCCCC3)n2N)cc1F,-18.6
